The values below come from PubChem BioAssay (EPA / NIEHS).

Records with an inconclusive call do not appear. Activity calls are given as the source filed them. The calls were made as follows: active = hit-call score of the fitted dose curve at least 0.9, where 1 is the maximum; inconclusive = response in the unintended direction; inactive = score below 0.9.

Glyceraldehyde-3-phosphate dehydrogenase (Homo sapiens), sequence (P04406 whole entry, looked up): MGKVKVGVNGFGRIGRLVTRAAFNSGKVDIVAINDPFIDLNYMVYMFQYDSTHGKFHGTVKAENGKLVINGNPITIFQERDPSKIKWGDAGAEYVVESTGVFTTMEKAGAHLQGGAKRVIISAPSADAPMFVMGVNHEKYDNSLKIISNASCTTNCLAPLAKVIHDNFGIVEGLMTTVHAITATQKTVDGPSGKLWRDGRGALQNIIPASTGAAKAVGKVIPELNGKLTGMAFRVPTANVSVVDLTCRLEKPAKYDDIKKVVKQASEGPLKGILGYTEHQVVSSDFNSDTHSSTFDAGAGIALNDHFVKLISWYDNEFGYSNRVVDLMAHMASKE

Read-out in this experiment: Glyceraldehyde-3-phosphate dehydrogenase (Homo sapiens) (UniProt P04406)
The experiment can be described thus: CLD_GAPDH_24hr: CellzDirect (CLD) Gene Expression Assay for Baseline Control (Glyceraldehyde 3-phosphate dehydrogenase) at 24 hours (AID 2283692). The procedure: CLD_24hr is a cell-based, multiplexed-readout assay that uses hepatocyte, a human liver primary cell, with measurements taken at 24 hours after chemical dosing in a 96-well plate.CLD_GAPDH_24hr is one of 16 assay component(s) measured or calculated from the CLD_24hr assay. It is designed to make measurements of mRNA induction, a form of inducible reporter, as detected with chemiluminescence signals by Quantitative Nuclease Protection Assay (qNPA) technology.Data from the assay component CLD_GAPDH_24hr was analyzed at the endpoint, CLD_GAPDH_24hr, in the positive analysis fitting direction relative to DMSO as the negative control and baseline of activity. Using a type of inducible reporter, gain-of-signal activity can be used to understand changes in the reporter gene as they relate to the gene GAPDH. Furthermore, this assay endpoint can be referred to as a secondary readout, because this assay has produced multiple assay endpoints where this one serves a background control function. To generalize the intended target to other relatable targets, this assay endpoint is annotated to the background measurement intended target family, where subfamily is baseline control.
Human hepatocyte cultures were treated daily for two consecutive days with fresh dosing solutions containing appropriate concentrations of the 320 ToxCast chemicals (chemical identities were blinded to CellzDirect and other ToxCast collaborators), vehicle control (0.2% DMSO), and positive control inducers as summarized in Table 1. Due to the large number of treatment groups and chemicals examined, the ToxCast chemicals were divided into two groups (spanning two independent cultures of hepatocytes from separate donor preparations (Hu778: ToxCast plates 1 and 2; Hu776: ToxCast plates 3 and 4). Each preparation of human hepatocyte cultures was treated with respective vehicle control, medium only control, set of six positive controls/reference chemicals for the five hepatic receptor pathways, and a subset of eight of the ToxCast chemicals (indoxacarb, pyrithiobac-sodium, norflurazon, cyhalofop-butyl, methomyl, thiram, acetochlor, and propiconazole). These replicate data, coupled with internal replicates designed within the blinded ToxCast chemical library, provided additional data to evaluate interindividual differences between hepatocyte preparations and their potential impact on chemical profiles.Cell morphology and integrity were evaluated using phase-contrast microscopy as an indicator of hepatocyte cell health (Tyson & Green, 1987). Cultures for each treatment group (i.e., media, vehicle [0.2% DMSO], positive control inducers [multiple concentrations], and the ToxCast chemicals [multiple concentrations]) were observed and cell morphology was assessed relative to vehicle control cultures at each harvest time point (0, 6, 24, or 48 h). […] Images were evaluated at the conclusion of the study to assess changes in cell integrity and account for the effects of chemical exposure on uncharacteristic changes in concentration-dependent gene expression profiles. The results from these determinations of apparent cytotoxicity were annotated (yes/no) alongside the corresponding qNPA data for reference.At the conclusion of each treatment period, hepatocyte cultures (96-well) were washed with 1 volume of HBSS, lysed by addition of 25 ul ArrayPlate lysis buffer (HTG, Tucson, AZ), and 70 ul/well of Denaturation Oil, denatured by incubation at 95C for 10 min, and frozen at approximately -70C until analysis by nuclease protection assay (qNPA) (Roberts et al., 2007). For qNPA analysis, cell lysates were thawed at 50C for approximately 30 min, qNPA probes were added, and samples were incubated at 95C for 10 min to begin the detection process by denaturing the target RNA, dissociating the duplexes and secondary structure hybridization. At the conclusion of the hybridization period, S1 nuclease reagent was added to each sample to digest all nonprotected nucleotides at 50C for 60-90 min. […]
Take `CC(C)=CC1C(C(=O)OCN2C(=O)C3=C(CCCC3)C2=O)C1(C)C` (centres undefined): the outcome was inactive.

Regarding `CC1=NNC(=O)N(/N=C/c2cccnc2)C1`, the outcome was inactive.

`CCCCOC(=O)c1ccccc1C(=O)O`: the compound was called inactive.

With `CCOP(=O)(NC(C)C)Oc1ccc(SC)c(C)c1` (centres undefined), the outcome was inactive.

As to `C#CCC1=C(C)C(OC(=O)C2C(C=C(C)C)C2(C)C)CC1=O` (centres undefined), the outcome was inactive.

On to `CCCCOC(=O)[C@@H](C)Oc1ccc(Oc2ccc(C#N)cc2F)cc1`, for which the call was inactive.

`COc1ccc(C(=CC(=O)N2CCOCC2)c2ccc(Cl)cc2)cc1OC`: the compound was called inactive.

Turning to `CN(C)NC(=O)CCC(=O)O`, the outcome was inactive.

`CCc1cnc(C2=NC(C)(C(C)C)C(=O)N2)c(C(=O)O)c1` (centres undefined): the call was inactive.

In the case of `S=C1NCCN1`, the call was inactive.

Turning to `CN(C)[C@@H]1C(=O)C(C(N)=O)=C(O)[C@@]2(O)C(=O)C3=C(O)c4c(O)cccc4[C@@](C)(O)[C@H]3[C@H](O)[C@@H]12`, the compound was called inactive.

On to `CCCOc1nn(C(=O)NS(=O)(=O)c2ccccc2C(=O)OC)c(=O)n1C`, for which the result was inactive.

For `N#CSCSC#N`, the result was inactive.

As for `O=c1ccc(=O)[nH][nH]1`, the compound was classed as inactive.

With `CCOP(=O)(OCC)Oc1cc(C)nc(C(C)C)n1`, the result was inactive.

Turning to `CCC(=NOC/C=C/Cl)C1=C(O)CC(C2CCOCC2)CC1=O` (centres undefined), the call was inactive.

On to `CCCOCC(=Nc1ccc(Cl)cc1C(F)(F)F)n1ccnc1`, for which the result was inactive.

With `O=C(O)c1cc(Oc2ccc(C(F)(F)F)cc2Cl)ccc1[N+](=O)[O-]`, the result was inactive.

Regarding `CNC(=O)ON=C(C)SC`, the call was inactive.

Turning to `COc1cc(OC)nc(Sc2cccc(Cl)c2C(=O)O)n1`, the compound was classed as inactive.

`CC[C@H](C)[C@H]1O[C@]2(C=C[C@@H]1C)C[C@@H]1C[C@@H](C/C=C(\C)[C@@H](O[C@H]3C[C@H](OC)[C@@H](O[C@H]4C[C@H](OC)[C@@H](NC)[C@H](C)O4)[C@H](C)O3)[C@@H](C)/C=C/C=C3\CO[C@@H]4[C@H](O)C(C)=C[C@@H](C(=O)O1)[C@]34O)O2`: the compound was classed as inactive.

With `Nc1nc(N)nc(NC2CC2)n1`, the compound was classed as inactive.

With `CSc1nnc(C(C)(C)C)c(=O)n1N`, the outcome was inactive.

For `COP(=O)(NC(C)=O)SC` (centres undefined), the result was inactive.

In the case of `CCOP(=S)(OCC)OC(Cl)C(Cl)(Cl)Cl` (centres undefined), the outcome was inactive.

On to `CC(C)N(C(=O)SCC(Cl)=C(Cl)Cl)C(C)C`, for which the compound was classed as inactive.

Take `CC(Oc1cccc(Cl)c1)C(=O)O` (centres undefined): the compound was classed as inactive.

Take `CNC(=O)ON=C(SC)C(=O)N(C)C`: the result was inactive.

Regarding `CCc1cccc(CC)c1N(COC)C(=O)CCl`, the compound was called inactive.
